In PubChem BioAssay AID1276 (Columbia University Molecular Screening Center, 2008):
Hit rate of the full screen: of about 190,000 compounds, about 2,000 (1.1%) were called active. The sample holds actives, similar compounds and a random draw of the others, so the mix is not that of the screen.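 How the source made its calls: active means activation above a set limit, based on mean plus 3 SD of controls (cut at about 140% in these data); inconclusive means one replicate above the limit, the other below; inactive means the rest.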

experiment: APP 5'UTR reporter signal increase – luciferase, SH-SY5Y cells, primary screen (AID 1276); conditions: SH-SY5Y APP 5'UTR luciferase reporter, luminescence; at 2 µM; active compounds read high; zero percent = DMSO vehicle wells

activation, active:
Cn1nnc2cc(C(=O)NCCC3=CCCCC3)ccc21 174%
COc1ccccc1OCc1nc2ccccc2s1 142%
NC(=O)Cc1ccc2sc(-c3ccccc3)nc2c1 140%
O=C(Nc1nc2ccccc2s1)c1ccc2c(c1)OCO2 183%
CC(C)CC(=O)N/C(N)=N/c1nc2ccccc2s1 203%
CCOc1cccc(/C=C/c2ccc3ccccc3n2)c1OC(C)=O 216%
CCOc1ccc2nc(C(=O)N3CCCC(C)C3)sc2c1 (stereo unspecified) 158%
NC1=NN(c2cccc(C(=O)O)c2)C(=O)C1 135%
O=C(Nc1ccc(Oc2ccccc2)cc1)c1ccco1 163%
O=C(Nc1ccc2sc3ccccc3c(=O)c2c1)c1ccccc1Cl 221%
O=C(Nc1ccc2oc(-c3ccccc3F)nc2c1)c1ccco1 146%
COc1cc(SC)ccc1C(=O)NCCOc1ccccc1Cl 143%

activation, inactive:
Cc1ccc(NC(=O)c2cc(-c3ccc(C)o3)nc3ccccc23)nc1 -0.92%
COc1ccc(C2CC(c3ccccc3)=NN2C(=O)COC(=O)COc2ccccc2)cc1 (stereo unspecified) 0.61%
COc1ccc(-c2cn3cccnc3n2)cc1 35.2%
CCn1c2ccccc2c2cc(CC(N)=O)ccc21 -15%
O=C(NCCc1ccccn1)c1cc(-c2ccc(Cl)cc2)nc2ccccc12 -9.75%
CC1CCCC(NC(=O)COC(=O)[C@@H]2CC(O)CN2S(=O)(=O)c2ccc3c(c2)OCCO3)C1C (stereo partly specified) 11.6%
Cc1ccc(NC(=O)COC(=O)CCc2nc3ccccc3n2-c2ccccc2)c(C)c1 11.8%
COc1ccc(OC)c(C(=O)CSc2nnc(-c3cccs3)o2)c1 -1.75%
Cc1ccc(NS(=O)(=O)c2cccs2)cc1S(=O)(=O)N1CCCCCC1 13.7%
N#Cc1c(-c2ccc(Cl)cc2)c2c([nH]c1=S)CCCC2 15.9%
COc1cccc(-c2nc(S(=O)(=O)c3ccccc3)c(N3CCOCC3)o2)c1 10.7%
Cc1ccc(-n2c(C)cc(C(=O)CN3C(=O)C(=O)N(C4CCCC4)C3=O)c2C)cc1 -9.76%
CCCCSc1nnc(-c2ccc(C)cc2)o1 115%
O=C(NCCOc1ccccc1Cl)C(=O)Nc1ccccc1 0.2%
CC(C)(C)NS(=O)(=O)c1ccc(NC(=O)NC2CCCCC2)cc1 -13.3%
COc1ccc(OC)c(Nc2nc(-c3ccc(O)c(O)c3)cs2)c1 -40.2%
Cc1ccc(CN(Cc2cccnc2)C(=S)Nc2cc(Cl)ccc2C)cc1 2.52%
Cc1[nH]c2c(C(=O)N3CCCC(CCC(=O)NCc4ccccc4F)C3)cccc2c1C (stereo unspecified) 17.2%
COCCNC(=S)Nc1cc(S(=O)(=O)N2CCOCC2)ccc1N1CCCCC1 21.7%
CSCC[C@H](NC(=O)NC1CCCC1)C(=O)O -20.9%
O=C(NC1CCCC1)c1ccc(Br)s1 -4.11%
CC(NCc1nc2ccccc2n1C)C12CC3CC(CC(C3)C1)C2 (stereo unspecified) 9.64%
COc1ccc(-c2csc(NC(=O)CCCc3cccs3)n2)cc1 -2.07%
O=C1CCCc2c1nc(-c1cccc(Cl)c1)n2O -94.3%
Cc1ccc(NC(=O)CCC(=O)N/N=C/c2ccco2)c(C)c1 8.01%
Cc1coc(C)c1C(=O)CC1(O)C(=O)N(C)c2ccc(Cl)cc21 (stereo unspecified) 12.3%
CC(=O)Nc1cccc(C(=O)Nc2nc(C)cs2)c1 30.8%
c1cnc(Nc2nc(-c3ccc4ccccc4c3)cs2)nc1 29.6%
O=C(CN1CCN(c2ncccn2)CC1)Nc1ccccc1C(F)(F)F -6.86%
O=C(c1cccc(S(=O)(=O)N2CCCC2)c1)N(Cc1ccco1)C1CCS(=O)(=O)C1 (stereo unspecified) 11.1%
O=C(Nc1nc2ccc(S(=O)(=O)N3CCCC3)cc2s1)C1CCCO1 (stereo unspecified) 2.99%
COC(=O)c1nc2ccccc2s1 -8.64%
C/C(=C\C(=O)c1ccccc1)Nc1cccc(O)c1 33.4%
CC1(C)CC(=O)C=C(N2CCOCC2)C1 6.79%
COc1ccc(OCCNS(=O)(=O)Cc2ccccc2)cc1 8.23%
Cc1ccccc1Nc1nc(N)nc(CSc2nnc3ccccn23)n1 59.9%
CN(C)CCn1c(=S)[nH]c2ccc(Cl)cc2c1=O -6.45%
CCc1ccc(-c2cc(C(=O)NN3CCN(C)CC3)c3ccccc3n2)cc1 47.9%
CCOC(=O)c1cc2c(=O)[nH]c(C(Cl)(Cl)Cl)nc2o1 5.69%
O=C(NNC(=S)NCc1ccco1)C(c1ccccc1)c1ccccc1 19.5%
COc1ccc(NC(=O)CSc2nc(C)cs2)cc1 6.05%
Nc1ccc(-c2nnc(-c3ccc(-c4ccccc4)cc3)o2)cc1 79.7%
CCOc1ccc2nc(NCCNS(=O)(=O)c3ccccc3)c(C#N)cc2c1 6.65%
NS(=O)(=O)c1ccc(Nc2nc(-c3ccccc3)cs2)cc1 52.2%
COc1ccccc1N1CCN(c2ccc([N+](=O)[O-])nc2)CC1 0.38%
Cc1ccc(C(=O)Nc2cccc3ncccc23)cc1[N+](=O)[O-] -2.5%
CCn1c(SCc2cc(=O)n3ccsc3n2)nc2ccccc21 -4.54%
C/C(=N\Nc1nc(Nc2ccccc2)nc(N2CCOCC2)n1)c1cccs1 -7.91%
Cc1nn(-c2ccccc2)c2c1C(c1cccc([N+](=O)[O-])c1)N(c1ccccc1)C(=O)N2 (stereo unspecified) 11.7%
